Results reported in PubChem BioAssay (Tox21).
Values joined by “and” are separate entries in the source; they are usually repeats but may differ in a detail not shown here. Identical values can stand only once. Inconclusive results are not listed. A call without a number means that no potency is given here. A structure can be active in one record and inactive in another. Active and inactive are the calls of the source. Unless noted, calls come from the whole dose curve; as a rule, active = well fitted curve in the direction sought with a large enough effect in the repeat runs; inconclusive = weak or mixed curves; inactive = no such curve, though single readings can be large; an effect the other way counts as inactive or inconclusive.

How the values were obtained:
[1] = qHTS assay to identify small molecule agonists of the constitutive androstane receptor (CAR) signaling pathway - cell viability counter screen (AID 1224836); note: nearly all actives have a fitted effect of over 45% in size; note: potency is the fitted concentration of half-maximal effect
How it was run: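 Fluorescence from CellTiter-Fluor indicates live cells after 23 h exposure. The human hepatoma line expresses hCAR and a CYP2B6-2.2kb reporter. Incubation medium contains 0.75 uM PK11195 (final).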

[2] = qHTS assay to identify small molecule antagonists of the constitutive androstane receptor (CAR) signaling pathway - cell viability counter screen (AID 1224837); note: nearly all actives have a fitted effect of over 45% in size; note: potency is the fitted concentration of half-maximal effect
How it was run: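 HepG2 cells stably carrying hCAR and CYP2B6-2.2kb reporter, stimulated with 50 nM CITCO and compounds at 15 concentrations for 23 h at 37 C. Viability measured by CellTiter-Fluor fluorescence.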

[3] = qHTS assay to identify small molecule antagonists of the estrogen related receptor signaling pathway with the pleiotropic PPARgamma coactivator (PGC) from Tox21 10K library - cell viability counter screen (AID 1224840; active = well fitted cell-killing curve with a large enough effect in the repeat runs, not every such curve was filed as active; note: nearly all actives have a fitted effect of over 40% in size; note: potency is the fitted concentration of half-maximal effect)
How it was run: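 PGC/ERR cells (2,000/well) plated 6 h, then compound-treated for 17.5 h at 37 C. Viability measured by CellTiter-Fluor fluorescence after 30 min at 37 C, multiplexed with the pathway assay.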

[4] = qHTS assay to identify small molecule agonists of the hypoxia (HIF-1) signaling pathway - cell viability counter screen (AID 1224844; calls by dose curve; note: nearly all actives have a fitted effect of over 50% in size; note: potency is the fitted concentration of half-maximal effect)
How it was run: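 HRE-bla ME-180 cells, 2,000/well in 0.5% dialyzed FBS medium, treated 17 h at 37C with compounds. Viability read in the same wells as the bla reporter, by CellTiter-Glo luminescence after 30 min at room temperature.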

[5] = qHTS assay to identify small molecule agonists of H2AX (AID 1224845; active = well fitted activation curve with a large enough effect in the signal ratio in the repeat runs, not every such curve was filed as active; the % refers to the signal ratio; note: potency is the fitted concentration of half-maximal effect)
How it was run: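 Wild-type CHO-K1 cells plated overnight, then exposed 3 hr at 37C to compounds at 15 concentrations (0.76% DMSO). Lysed, then HTRF anti-pH2AX(S139)-cryptate/anti-H2AX-d2 detection after 24 hr at room temperature; emissions 665 and 620 nm.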

[6] = A CellTox Green Cytotoxicity Assay to monitor cytotoxicity in HEK293 cells - 0 hour (AID 1224869); note: nearly all actives have a fitted effect of over 50% in size
How it was run: (§1)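 HEK293 cells, 600/well, were preincubated 5 hours and then exposed to compounds at 37 C for up to 40 hours. A cell-impermeant cyanine dye staining dead-cell DNA was read by fluorescence at 0, 8, 16, 24, 32 and 40 h time points.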

[7] = qHTS RealTime-Glo MT Cell Viability Assay in HepG2 cells - 40 hour (AID 1224870); note: nearly all actives have a fitted effect of over 50% in size; note: potency is the fitted concentration of half-maximal effect
How it was run: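 HepG2 cells mixed with RealTime-Glo MT reagents (NanoLuc plus cell-permeant prosubstrate) were seeded at 600 cells/well, incubated 5 h at 37 C/5% CO2, then pinned with compounds in DMSO; nonlytic luminescence tracked viability during 40 h treatment.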

[8] = qHTS assay to identify small molecule agonists of H2AX - cell viability counter screen (AID 1224847; calls by dose curve; note: nearly all actives have a fitted effect of over 30% in size; note: potency is the fitted concentration of half-maximal effect)
How it was run: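 Viability of CHO-K1 (wild type) cells after 3 hr compound exposure was measured by CellTiter-Glo luminescence.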

[9] = qHTS RealTime-Glo MT Cell Viability Assay in HepG2 cells - 24 hour (AID 1224867); note: nearly all actives have a fitted effect of over 50% in size; note: potency is the fitted concentration of half-maximal effect
How it was run: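 HepG2 suspension premixed with RealTime-Glo reagents is plated at 600 cells per well and left 5 h at 37 C/5% CO2. Compounds in DMSO then go in, and bioluminescence reflecting viable cell number is recorded over 40 h.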

[10] = qHTS RealTime-Glo MT Cell Viability Assay in HEK293 cells - 32 hour (AID 1224868); note: nearly all actives have a fitted effect of over 50% in size; note: potency is the fitted concentration of half-maximal effect
How it was run: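 Reads taken at 0, 8, 16, 24, 32 and 40 h from the same wells. HEK293 cells (600/well) carried RealTime-Glo reagents from seeding, with compound added after a 5 h settle at 37 C.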

[11] = qHTS assay to identify small molecule agonists of the estrogen related receptor signaling pathway with the pleiotropic PPARgamma coactivator (PGC) from Tox21 10K library (AID 1224842); note: nearly all actives have a fitted effect of over 15% in size; note: potency is the fitted concentration of half-maximal effect
How it was run: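 PGC/ERR reporter cells (NTP line) were seeded 2,000 per well, rested 6 h at 37 C/5% CO2, then pin-dosed with compounds in DMSO for 18 h at 37 C; luciferase read by One-Glo luminescence after 30 min at room temperature.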

[12] = molecular target: Thyrotropin receptor (Homo sapiens) (UniProt P16473); experiment: qHTS assay to identify small molecule agonists of the thyroid stimulating hormone receptor (TSHR) signaling pathway (AID 1224843; calls by dose curve; note: nearly all actives have a fitted effect of over 45% in size)
Chain of Thyrotropin receptor (Homo sapiens) (P16473 whole entry, looked up): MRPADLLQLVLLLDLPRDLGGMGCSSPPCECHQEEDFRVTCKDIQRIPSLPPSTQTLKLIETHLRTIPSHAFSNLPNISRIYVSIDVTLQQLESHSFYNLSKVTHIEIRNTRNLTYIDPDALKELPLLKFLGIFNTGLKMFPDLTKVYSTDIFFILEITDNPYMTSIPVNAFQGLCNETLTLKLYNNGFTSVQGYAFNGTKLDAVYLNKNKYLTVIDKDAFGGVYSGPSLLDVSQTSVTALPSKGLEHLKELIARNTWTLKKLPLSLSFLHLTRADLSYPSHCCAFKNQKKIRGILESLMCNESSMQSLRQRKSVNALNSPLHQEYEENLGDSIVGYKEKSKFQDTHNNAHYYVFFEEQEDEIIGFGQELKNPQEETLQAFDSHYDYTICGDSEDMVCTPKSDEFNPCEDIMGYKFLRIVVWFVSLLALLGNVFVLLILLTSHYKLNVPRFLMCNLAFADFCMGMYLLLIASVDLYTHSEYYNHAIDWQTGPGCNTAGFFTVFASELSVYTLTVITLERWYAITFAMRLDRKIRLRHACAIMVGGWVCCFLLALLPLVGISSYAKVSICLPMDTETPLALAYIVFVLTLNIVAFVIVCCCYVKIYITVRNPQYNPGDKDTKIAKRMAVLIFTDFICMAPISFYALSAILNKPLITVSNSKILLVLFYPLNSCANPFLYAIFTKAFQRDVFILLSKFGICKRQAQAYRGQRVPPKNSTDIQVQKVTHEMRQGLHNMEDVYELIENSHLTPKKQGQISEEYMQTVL
How it was run: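 TSHR-expressing HEK293 cells (800 per well) were exposed to compounds for 30 min at room temperature. cAMP was then detected by HTRF competition with cAMP-d2 and anti-cAMP cryptate, read after 1 h at room temperature. Fifteen concentrations, triplicate.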

[13] = qHTS assay to identify small molecule agonists of the hypoxia (HIF-1) signaling pathway (AID 1224846; active = well fitted activation curve with a large enough effect in the signal ratio in the repeat runs, not every such curve was filed as active; the % refers to the signal ratio)
How it was run: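 HRE-bla ME-180 beta-lactamase reporter cells in medium with 0.5% dialyzed FBS, pre-incubated 5 h then exposed to compounds 17 h at 37C, 5% CO2; reporter induction read with CCF4-AM FRET substrate.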

[14] = qHTS assay to identify small molecule antagonists of the estrogen related receptor (ERR) signaling pathway from Tox21 library (AID 1224848); note: nearly all actives have a fitted effect of over 50% in size
How it was run: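 Cells: ERR line, 2,000/well; 6 h preincubation 37 C/5% CO2. Cpd in DMSO via pin tool; 18 h, 37 C. ONE-Glo, 30 min RT, luminescence.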

[15] = qHTS assay to identify small molecule agonists of the estrogen related receptor (ERR) signaling pathway from Tox21 library (AID 1224849; calls by dose curve; note: nearly all actives have a fitted effect of over 15% in size); settings: ERR reporter cell line, ONE-Glo luciferase, 18 h; at 92.4 µM (top of the series) unless noted
How it was run: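 ERR reporter cells (NTP line) pre-incubated 6 hours at 37 C, then exposed to compounds for 18 hours at 37 C. ONE-Glo luciferase luminescence was read after 30 minutes at room temperature.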

[16] = A CellTox Green Cytotoxicity Assay to monitor cytotoxicity in HEK293 cells - 40 hour (AID 1224871); note: nearly all actives have a fitted effect of over 45% in size; note: potency is the fitted concentration of half-maximal effect
How it was run: as §1

[17] = molecular target: Nuclear receptor subfamily 1 group I member 3 (Homo sapiens) (UniProt Q14994); experiment: qHTS assay to identify small molecule antagonists of the constitutive androstane receptor (CAR) signaling pathway (AID 1224838); note: nearly all actives have a fitted effect of over 40% in size
Chain of Nuclear receptor subfamily 1 group I member 3 (Homo sapiens) (Q14994 whole entry, looked up): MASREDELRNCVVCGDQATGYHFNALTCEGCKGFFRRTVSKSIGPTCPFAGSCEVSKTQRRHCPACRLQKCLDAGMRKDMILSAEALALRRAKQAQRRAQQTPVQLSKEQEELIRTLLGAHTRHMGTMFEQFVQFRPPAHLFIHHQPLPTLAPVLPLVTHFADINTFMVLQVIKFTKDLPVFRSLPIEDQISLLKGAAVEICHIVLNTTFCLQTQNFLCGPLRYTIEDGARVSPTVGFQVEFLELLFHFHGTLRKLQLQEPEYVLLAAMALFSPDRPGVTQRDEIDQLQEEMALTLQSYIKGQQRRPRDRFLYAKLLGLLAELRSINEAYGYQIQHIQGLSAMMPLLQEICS
How it was run: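 HepG2 cells stably carrying hCAR and a CYP2B6-2.2kb luciferase reporter, seeded 4 hrs before compound (15 concentrations). Stimulated with 50 nM CITCO for 24 hr at 37 C. ONE-Glo luminescence read after 30 min at room temperature.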

[18] = qHTS assay to identify small molecule antagonists of the estrogen related receptor signaling pathway with the pleiotropic PPARgamma coactivator (PGC) from Tox21 10K library (AID 1224841; call rule not given here)
How it was run: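 PGC/ERR cell line, 2,000 cells/well, pre-incubated 6 hours at 37 C, then exposed to compounds for 18 hours at 37 C; luciferase read with One-Glo luminescence after 30 min at room temperature.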

[19] = molecular target: Nuclear receptor subfamily 1 group I member 3 (Homo sapiens) (UniProt Q14994); experiment: qHTS assay to identify small molecule agonists of the constitutive androstane receptor (CAR) signaling pathway (AID 1224839); note: nearly all actives have a fitted effect of over 15% in size
How it was run: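 Stable hCAR/CYP2B6-2.2kb HepG2 line in DMEM with 10% FBS; compounds (15 concentrations) and 0.75 uM PK11195 final, 24 h at 37 C/5% CO2, then ONE-Glo luminescence after 30 min.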

| Structure (SMILES) | Potency [1] | Potency [2] | Potency [3] | Potency [4] | Potency [5] | Potency [6] | Potency [7] | Potency [8] | Potency [9] | Potency [10] | cytotoxicity [6] | Potency [11] | Potency [12] | outcome [13] | Potency [14] | activity change, positive = activation [15] | Potency [16] | Potency [17] | Potency [18] | Potency [19] |
| --- | --- | --- | --- | --- | --- | --- | --- | --- | --- | --- | --- | --- | --- | --- | --- | --- | --- | --- | --- | --- |
| CC(=O)[O-].CC(=O)[O-].O.O.[Cd+2] | 5.37 µM (active) | 6.76 µM (active) | 12 µM (active) | 34.2 µM (active) | 62.7 µM (active) | inactive | inactive |  |  |  |  |  |  |  |  |  |  |  |  |  |
| CN(C)C(=S)[S-].CN(C)C(=S)[S-].[Cu+2] | 3.73 µM (active) | 1.49 µM (active) | 0.938 µM (active) | 2.67 µM (active) | 2.45 µM (active) |  | 2.38 µM (active) | 27.5 µM (active) | 2.67 µM (active) | 1.34 µM (active) | -8.31% [at 15.8 µM] (inactive) |  |  |  |  |  |  |  |  |  |
| Nc1ccc(Cl)cc1C(=O)c1ccccc1 | inactive |  | inactive | inactive | inactive | inactive | inactive | 101 µM (active) | inactive |  |  | 54.5 µM (active) | inactive | inactive | inactive | 3.06% (inactive) |  |  |  |  |
| Clc1ccc(CSC(Cn2ccnc2)c2ccc(Cl)cc2Cl)cc1 (stereo unspecified) | inactive |  | 29.8 µM (active) |  |  | inactive |  | 49.2 µM (active) |  |  |  |  | inactive |  |  |  | inactive |  |  |  |
| CCCCCCCCCCCCCC[P+](CCCCCC)(CCCCCC)CCCCCC (tested in a mixture with another compound) | 17.2 µM (active) | 17.2 µM (active) | 24.3 µM (active) |  | 17.9 µM (active) | inactive | 24.6 µM (active) | 5.05 µM (active) | 30.9 µM (active) | 4.9 µM (active) |  |  |  |  |  |  | 13.8 µM (active) |  |  |  |
| CN(C)C(=S)S | 19.7 µM (active) and 6.81 µM (active) and 27.3 µM (active) | 27.9 µM (active) and 7.64 µM (active) and 27.3 µM (active) | 2.15 µM (active) and 12.2 µM (active) | 1.41 µM (active) and 4.86 µM (active) and 4.36 µM (active) | 29 µM (active) and 4.47 µM (active) | inactive | inactive and 9.77 µM (active) | inactive | inactive and 11 µM (active) | 11.2 µM (active) and 1.73 µM (active) and 11 µM (active) |  |  |  |  |  |  |  |  |  |  |
| ClC(Cl)=C(c1ccc(Cl)cc1)c1ccc(Cl)cc1 | inactive | inactive | inactive |  |  | inactive | inactive |  | inactive |  |  | inactive |  |  | inactive | -26.1% (inactive) and 7.66% (inactive) | 43.6 µM (active) | inactive | inactive |  |
| Cc1cc(C)cc(OP(=O)(Oc2cc(C)cc(C)c2)Oc2cc(C)cc(C)c2)c1 | inactive | inactive | inactive | inactive | inactive | inactive | inactive | inactive | inactive |  |  | inactive | inactive | inactive | inactive | 0.886% (inactive) | inactive |  | inactive |  |
| [Cd+2].[Cl-].[Cl-] | 5.49 µM (active) and 9.69 µM (active) | 4.36 µM (active) and 9.69 µM (active) | 4.9 µM (active) and 2.73 µM (active) | 55.4 µM (active) | 50.9 µM (active) and 56.6 µM (active) | inactive | inactive |  |  |  |  |  |  |  |  |  | 24.8 µM (active) and 7.76 µM (active) |  |  |  |
| O=c1[nH]c2ccccc2n1CCCN1CCC(n2c(=O)[nH]c3cc(Cl)ccc32)CC1 |  |  |  | inactive |  | inactive | inactive |  | inactive | 10.7 µM (active) |  |  | inactive |  |  |  | inactive | inactive |  | inactive |
| O=[N+]([O-])O.O=[N+]([O-])O.[Cd] | 7.7 µM (active) | 6.11 µM (active) | 3.06 µM (active) |  |  | inactive | inactive |  |  | 49 µM (active) |  |  |  |  |  |  | 6.92 µM (active) |  |  |  |
| Nc1ccc([N+](=O)[O-])cc1Cl |  | inactive | inactive | inactive | inactive | inactive | inactive | inactive | inactive | inactive |  |  | inactive | inactive |  |  | inactive | inactive |  |  |
